Values joined by “and” are separate entries in the source; they are usually repeats but may differ in a detail not shown here. Equal entries are not always repeated. Inconclusive results are not listed. Active and inactive are the calls of the source. Calls follow the shape of the dose curve; as a rule, active = well fitted curve in the direction sought with a large enough effect; inconclusive = small, poorly fitted or top-dose-only effect, or another doubt; inactive = no such curve, though single readings can be large; an effect the other way counts as inactive or inconclusive.
Assays:
[1] = Viability qHTS for spleen associated tyrosine kinase inhibitor (SYKi) naive MV4-11 cells (AID 1963823); also: nearly all actives have a fitted effect of over 40% in size; also: potency is read from the fitted curve at half-maximal effect
Procedure, shortened: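 qHTS, SYK inhibitor-naive MV4-11; 500 cells/well; 72 hr compound exposure, 37 C; CellTiter-Glo added, 10 min RT; luminescence read.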

[2] = Viability qHTS for spleen associated tyrosine kinase inhibitor (SYKi) drug resistant MV4-11 cells (AID 1963824); also: nearly all actives have a fitted effect of over 35% in size; also: potency is read from the fitted curve at half-maximal effect
Procedure, shortened: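 SYK inhibitor-resistant MV4-11 AML cells, 500 per well, added to predispensed compounds and incubated 72 hr at 37 C, 5% CO2. Viability measured by CellTiter-Glo luminescence after 10 min at room temperature.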

[3] = Quantitative highthroughput screen to assess conditional lethalithy of NOMO1 cells grown in RPMI1640 with untreated serum (RPMI+s) (AID 1963876); also: nearly all actives have a fitted effect of over 35% in size; also: potency is read from the fitted curve at half-maximal effect;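 as to Viability: 100% = DMSO wells and 0% = empty wells without cells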
Procedure, shortened: (§1)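 Each medium arm—HPLM with 10% dialyzed FBS, or RPMI1640 with 5 mM glucose and 10% untreated or dialyzed FBS—was screened against an 11-point, 3-fold compound titration for 48 h at 37 °C, with CellTiter-Glo luminescence as endpoint.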

[4] = Quantitative highthroughput screen to assess conditional lethalithy of SEM cells grown in RPMI1640 with unreated serum (RPMI+s) (AID 1963883); also: nearly all actives have a fitted effect of over 35% in size; also: potency is read from the fitted curve at half-maximal effect;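 as to Viability: 100% = DMSO wells and 0% = empty wells without cells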
Procedure, shortened: as §1

[5] = Cellular viability qHTS for adrenocortical cancer (ACC) cell line NCI-H295R (AID 1963990); also: nearly all actives have a fitted effect of over 60% in size; also: potency is read from the fitted curve at half-maximal effect;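 as to activity change, negative = viability loss: 0% = DMSO only wells and -100% = full killing with cytotoxic reference compound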
Procedure, shortened: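 Compound titrations (up to 46 uM final) are applied to NCI-H295R cultures for 48 h at 37C. Viable cell number is estimated by CellTiter-Glo signal, normalised to DMSO and doxorubicin controls.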

[6] = Quantitative highthroughput screen to assess conditional lethalithy of NOMO1 cells grown in RPMI1640 with dialyzed fetal bovine serum (RPMI+ds) (AID 1963877); also: nearly all actives have a fitted effect of over 30% in size; also: potency is read from the fitted curve at half-maximal effect;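 as to Viability: series mostly up to about 46 µM; 100% = DMSO control wells and 0% = empty wells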
Procedure, shortened: as §1

[7] = Quantitative highthroughput screen to assess conditional lethalithy of NOMO1 cells grown in Human Plasma-Like Medium with dialyzed fetal bovine serum (HPLM+ds) (AID 1963878); also: nearly all actives have a fitted effect of over 35% in size; also: potency is read from the fitted curve at half-maximal effect;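 as to Viability: 100% = DMSO wells and 0% = empty wells on each plate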
Procedure, shortened: as §1

[8] = Quantitative highthroughput screen to assess conditional lethalithy of P12 Ichikawa cells grown in Human Plasma-Like Medium with dialyzed fetal bovine serum (HPLM+ds) (AID 1963879); conditions: Potency: viability; also: nearly all actives have a fitted effect of over 35% in size; also: potency is read from the fitted curve at half-maximal effect; as to Viability: series mostly up to about 46 µM
Procedure, shortened: as §1

[9] = Quantitative highthroughput screen to assess conditional lethalithy of P12 Ichikawa cells grown in RPMI1640 with dialyzed fetal bovine serum (RPMI+ds) (AID 1963880); conditions: Potency: P12-Ichikawa viability; also: nearly all actives have a fitted effect of over 35% in size; also: potency is read from the fitted curve at half-maximal effect;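 as to Viability: 100% = DMSO wells and 0% = empty wells on each plate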
Procedure, shortened: as §1

[10] = Quantitative highthroughput screen to assess conditional lethalithy of P12 Ichikawa cells grown in RPMI1640 with untreated serum (RPMI+s) (AID 1963881); conditions: Potency: viability
Procedure, shortened: as §1

[11] = Quantitative highthroughput screen to assess conditional lethalithy of SEM cells grown in Human Plasma-Like Medium with dialyzed fetal bovine serum (HPLM+ds) (AID 1963882); also: nearly all actives have a fitted effect of over 35% in size; also: potency is read from the fitted curve at half-maximal effect; as to Viability: series mostly up to about 46 µM
Procedure, shortened: as §1

[12] = Quantitative highthroughput screen to assess conditional lethalithy of SEM cells grown in RPMI1640 with dialyzed fetal bovine serum (RPMI+ds) (AID 1963884); also: nearly all actives have a fitted effect of over 35% in size; also: potency is read from the fitted curve at half-maximal effect;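 as to Viability: series mostly up to about 46 µM; 100% = DMSO control wells and 0% = empty wells without cells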
Procedure, shortened: as §1

[13] = Cellular viability qHTS for adrenocortical cancer (ACC) cell line SW-13 (AID 1963989); conditions: SW-13 ACC cells viability, CellTiter-Glo, 48 h; activity (max response): hits give low values; also: nearly all actives have a fitted effect of over 65% in size; also: potency is read from the fitted curve at half-maximal effect;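 as to activity (max response): cells grown in serum-free medium with ITS supplement; % is scaled to controls: 0 for no effect and ±100 for the full control effect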
Procedure, shortened: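 48 h treatment, SW-13 in ITS/DMEM serum-free; doses up to 46 uM; readout CellTiter-Glo luminescence; curve fit four-parameter logistic.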

CNC(=O)Nc1ccc(-c2nc(N3CC4CCC(C3)O4)c3cnn(C4CCC5(CC4)OCCO5)c3n2)cc1
active: Potency [1] 74.2 nM | Potency [2] 166 nM | Potency [3] 0.059 µM | Potency [4] 0.0418 µM | Potency [5] 0.282 µM

O=P(O)(O)C(O)(Cn1ccnc1)P(=O)(O)O
inactive: viability (% of control) [1] 79.2% [at 4.97 µM] | viability, % of control [2] 89.7% [at 4.97 µM] | Potency [6] | Potency [7] | Potency [8] | Potency [9] | Potency [10] | Potency [11] | Potency [4] | Potency [12] | activity (max response) [13] -1.67% | activity change, negative = viability loss [5] -3.44% [at 3.81 µM]

Cc1ccc(F)c(NC(=O)Nc2ccc(-c3cccc4[nH]nc(N)c34)cc2)c1
inactive: Potency [6] | Potency [7] | Potency [9] | Potency [10]
active: Potency [1] 16.6 nM | Potency [2] 23.1 nM | Potency [12] 5.9 µM | Potency [13] 22.4 µM

COC(=O)C1=C(C)NC(C)=C(C(=O)OCCCN2CCC(c3ccccc3)(c3ccccc3)CC2)C1c1cccc([N+](=O)[O-])c1 (stereo unspecified)
active: Potency [1] 4.68 µM and 8.41 µM | Potency [2] 4.68 µM and 7.5 µM | Potency [13] 5.62 µM and 13 µM
inactive: Potency [6] | Potency [7] | Potency [8] | Potency [9] | Potency [10] | Potency [11] | Potency [4] | Potency [12]

C[C@H](CCC(=O)O)[C@H]1CCC2C3C[C@H](O)[C@@H]4C[C@H](O)CC[C@]4(C)C3CC[C@@]21C (stereo partly specified)
inactive: Potency [1] | Potency [2] | Potency [6] | Potency [7] | Potency [8] | Potency [10] | activity (max response) [13] 1.86%

CCOC(=O)Nc1ccc(NCc2ccc(F)cc2)nc1N
active: Potency [1] 14800 nM | Potency [2] 16600 nM
inactive: Potency [6] | Potency [7] | Potency [8] | Potency [10] | Potency [11] | Potency [12] | activity (max response) [13] -9.42% | Potency [5]

CN(C)S(=O)(=O)c1ccc2c(c1)C(=Cc1cc3c([nH]1)CCCC3)C(=O)N2
active: Potency [1] 833 nM | Potency [2] 1660 nM
inactive: Potency [6] | Potency [7] | Potency [8] | Potency [9] | Potency [10] | Potency [11] | Potency [4] | activity (max response) [13] -10.1% | Potency [5]

CC(=O)O[C@H]1C(=O)[C@@]2(C)C([C@H](OC(=O)c3ccccc3)[C@]3(O)C[C@H](OC(=O)[C@H](O)[C@@H](NC(=O)c4ccccc4)c4ccccc4)C(C)=C1C3(C)C)[C@]1(OC(C)=O)CO[C@@H]1C[C@@H]2O (stereo partly specified)
active: Potency [1] 5.1 nM and 8.3 nM | Potency [2] 3.6 nM and 7.4 nM | Potency [3] 0.0013 µM | Potency [5] 0.1 µM

Nc1ccc(C(=O)Nc2cccc(-c3nc(N4CCOCC4)c4oc5ncccc5c4n3)c2)cn1
inactive: Potency [3] | activity (max response) [13] -13.4%
active: Potency [1] 10300 nM | Potency [2] 3660 nM | Potency [11] 20.9 µM | Potency [4] 18.7 µM | Potency [12] 20.9 µM

Cc1ccc(C(=O)N(CCCN)[C@@H](c2oc3cc(Cl)ccc3c(=O)c2Cc2ccccc2)C(C)C)cc1
inactive: Potency [3] | Potency [10] | Potency [11] | Potency [4] | Potency [12]
active: Potency [1] 10.5 nM | Potency [2] 8.3 nM | Potency [13] 0.0141 µM | Potency [5] 0.316 µM

Cc1nc2cnc3ccc(C#Cc4cccnc4)cc3c2n1-c1ccc(C(C)(C)C#N)cc1
active: Potency [1] 8.2 µM and 235 nM | Potency [2] 8.2 µM and 332 nM | Potency [3] 1.32 µM | Potency [4] 0.132 µM | Potency [5] 0.891 µM

O=C(Nc1ncc(SCCN2CCCC2)s1)[C@]1(c2ccc(S(=O)(=O)C3CC3)cc2)C[C@@H]1C1CCCCC1
active: Potency [1] 2590 nM | Potency [2] 2590 nM | Potency [6] 23.5 µM | Potency [7] 18.7 µM

Cc1cnc(C(=O)NCCc2ccc(S(=O)(=O)NC(=O)NC3CCCCC3)cc2)cn1
inactive: Potency [1] | Potency [2] | Potency [3] | Potency [11] | Potency [4] | activity (max response) [13] -1.95% and -7.3% | Potency [5]

NS(=O)(=O)c1cccc2c1C(=O)c1cccc(O)c1C2=O
active: Potency [1] 525 nM | Potency [2] 468 nM | Potency [6] 23.5 µM | Potency [7] 20.9 µM | Potency [8] 26.4 µM | Potency [9] 26.4 µM | Potency [11] 6.62 µM | Potency [4] 1.48 µM | Potency [12] 0.372 µM | Potency [13] 1.26 µM | Potency [5] 0.631 µM

CCCCCCCCCCCCc1ccc(S(=O)(=O)Nc2nncs2)cc1
active: Potency [1] 16400 nM | Potency [7] 7.43 µM | Potency [4] 3.32 µM | Potency [12] 6.62 µM
inactive: Potency [2] | Potency [6] | Potency [10] | Potency [11] | activity (max response) [13] -13.1% | Potency [5]

Source: PubChem BioAssay (NCATS)
